# High-throughput results (PubChem)
# KB-3-1 cytotox: KB-3-1 parental cell cytotoxicity; KB-3-1 viability, CellTiter-Glo ATP luminescence, 72 h; Potency, µM (titrated, usually from 46.1 µM), actives largely listed as cytotoxic; 400,000 compounds, 1.4% hits; further: on the % scale 0 is the no-effect control and ±100 the full control effect; nearly all actives have a fitted effect of over 60% in size
#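 Cytotoxicity measured as CellTiter-Glo luminescence after 72 h at 37 C. Compound titrations were pinned onto drug-naive KB-3-1 parental adenocarcinoma cells grown in DMEM with 10% FBS, and normalized data fitted to concentration-response curves.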
# SW480 rereplic: induces DNA re-replication in SW480 colon adenocarcinoma cells. Potency, µM (titrated, usually from 46.1 µM), without a hit: at the highest dose re-replication activation, usual class: activators. AID 624297. SW480 DNA re-replication, Hoechst DNA content imaging, 48 h. 340,000 compounds, 1.8% hits; further: % of control where 0% means no effect; nearly all actives have a fitted effect of over 55% in size
#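 First, 250 cells per well were seeded. Next, compound or vehicle (23 nL) was pinned in, plates sat 48 hr at 37 C. Finally Hoechst was added for 40 min before fluorescence scanning.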
# MCF10A rerep: induces DNA re-replication in MCF 10a normal breast cells. MCF 10A DNA re-replication, Hoechst nuclear intensity, 48 h. 350,000 compounds, 2.9% hits. Potency, µM (titrated, usually from 46.1 µM), for the others: at the top dose activity, positive = re-replication, actives largely listed as activators; further: % of control where 0% means no effect; nearly all actives have a fitted effect of over 50% in size
# PINK1 expr mod: changes PINK1 expression; PINK1 immunofluorescence, high-content cytometry, 24 h; Potency, µM (titrated, usually from 76.6 µM), inactives show at the highest dose activation (PINK1 increase), most hits filed as activators; 410,000 compounds, 0.2% hits; active means well fitted activation curve with a large enough effect; inconclusive means small, poorly fitted or top-dose-only effect; cell line not stated here; further: % of control where 0% means no effect; nearly all actives have a fitted effect of over 65% in size
#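 Cells are seeded, rested 12 hours, then given compound at five concentrations or DMSO for 24 hours. After fixation, blocking and antibody staining, PINK1 amount and mitochondrial localization are scored; CCCP serves as control.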
# KB-V1 MDR tox: KB-V1 MDR subline cytotoxicity; KB-V1 MDR cells viability, CellTiter-Glo, 72 h; Potency, µM (doses to about 46.1 µM), hits mostly cytotoxic; 400,000 compounds, 3.4% hits; AID 1347076; further: on the % scale 0 is the no-effect control and ±100 the full control effect; nearly all actives have a fitted effect of over 60% in size
#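 KB-V1 cells (P-gp-expressing MDR subline of KB-3-1) in phenol-red-free DMEM with 10% FBS were exposed to library compounds over a concentration series for 72 h at 37 degrees C. Viability read by CellTiter-Glo luminescence; concentration-effect curves fitted after normalization.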
# The depositor's hits bear a star; i = inactive; ? = inconclusive; nt = not tested or not shown; [ ] = dose if it differs, or a comment. Hits are enriched below; roughly 6.7% of the tested compounds scored in any of these assays. Unless noted, the call rests on the fitted dose curve; in most records, active means well fitted curve in the direction sought with a large enough effect; inconclusive means small, poorly fitted or top-dose-only effect, or another doubt; inactive means no such curve, though single readings can be large; an effect the other way counts as inactive or inconclusive. Potency means the concentration at half of the fitted maximal effect.
SMILES,KB-3-1 cytotox,SW480 rereplic,MCF10A rerep,PINK1 expr mod,KB-V1 MDR tox
COc1ccc(C(=O)NCCNc2nc3ccc(C)cc3cc2C#N)cc1,i,?,21µM*,8%,i
NC(Cc1ccc(C(F)(F)F)cc1)c1csc(NC(=O)NCCc2ccccc2)n1 (configuration not stated),?,nt,nt,-1%,i
N=c1c(-c2nc3ccccc3[nH]2)cc(C(=O)c2ccco2)nn1-c1ccccc1,i,7.3µM*,2%,3%,i
O=C(Nc1cccnc1Cl)c1cnn2c1NC(=C1CC1)C=C2C(F)F,i,nt,nt,1%,i
CN(CC1COc2ccccc2O1)C(=O)c1cccc(S(=O)(=O)N2CCCC2)c1 (configuration not stated),i,1%,0%,0%,8.2µM*
FC(F)(F)c1cccc(Cn2nnnc2-c2cccc(C(F)(F)F)c2)c1,i,0%,?,1%[38.3 µM],15µM*
CC1=C(C(=O)N(C(C)C)C(C)C)CC(CC(=O)NCc2cccs2)C(=O)N1Cc1ccc(C(C)(C)C)cc1 (configuration not stated),?,nt,nt,21%,?
COc1cc(OC)cc(C(=O)N=c2sc3ccccc3n2C)c1,i,-37%,?,13%,i
Cc1cccn2c(=O)c(/C=C(\C#N)C(=O)NC3CCS(=O)(=O)C3)c(N3CCC(C)CC3)nc12 (configuration not stated),i,8.2µM*,5.8µM*,-1%,i
CC(NC(=O)COC(=O)c1cn(-c2ccccc2)nc1-c1cccs1)c1ccccc1 (configuration not stated),i,6%,?,-3%[38.3 µM],21µM*
Cc1cc(C(=O)CSc2nnnn2C)c(C)n1C1CC1,i,6%,-2%,0%,i
Cc1ccc2[nH]c(=O)c(CN(Cc3cccs3)C(=S)NCc3ccco3)cc2c1,i,9%,13%,0%,18µM*
Cc1csc(NC(=O)CSc2[nH]c(=O)ncc2C)n1,i,-3%,0%,0%,?
Cc1ccc(Cl)cc1-n1c(SCC(=O)NCCC2=CCCCC2)nc2n[nH]c(C)c2c1=N,i,15%,?,2%,i
Cc1ccc(C(=O)Nc2ccc(Cl)cn2)cc1,?,-4%,22%,13%[38.3 µM],6.5µM*
CC(C)(O)C#Cc1ccc(C(=O)N2CCCC(CNS(=O)(=O)c3cccs3)C2)o1 (configuration not stated),i,21µM*,9%,0%,i
CC(C)CN1C(=O)C(=O)N(CC(=O)NCCCc2ccccc2)C1=O,i,nt,nt,-1%,i
CC(C)c1ccc(CC(=O)N2CCC2(C)C(=O)Nc2ccc3c(c2)OCCO3)cc1 (configuration not stated),i,nt,nt,1%,16µM*
CN(C)c1ccc(S(=O)(=O)NCC(=O)NCCOc2ccccc2F)cc1[N+](=O)[O-],i,?,-2%,3%,i
COc1ccc(-n2nnc(C(=O)Nc3ccccc3F)c2N)cc1,i,nt,nt,-3%,i
Cc1ccc(Cl)cc1N1CCN(C(CC(C)C)c2nnnn2CC2CCCO2)CC1 (configuration not stated),?,-4%,2.9µM*,8%,?
Cc1c(C(=O)O)cccc1-c1ccc(/C=N/Nc2ccc(Br)cc2)o1,?,5%,18µM*,-2%,i
CC(C)Oc1cccc(C2CC(=O)Nc3cc4c(cc32)OCO4)c1 (configuration not stated),3.7µM*,nt,nt,8%,?
COc1ccc(C(=O)N2CCc3cc(OC)c(OC)cc3C2COc2ccccc2OC)cc1 (configuration not stated),i,nt,nt,-3%,i
Cc1ccc(S(=O)(=O)NCCN=C(CN2CCCC2)NS(=O)(=O)c2ccc(C)cc2)cc1,i,7%,1%,-30%[38.3 µM],6.5µM*
SMILES,KB-3-1 cytotox,SW480 rereplic,MCF10A rerep,PINK1 expr mod,KB-V1 MDR tox
O=C(NC(c1ccccc1)c1c(O)ccc2ccccc12)c1ccccc1Cl (configuration not stated),?,?,23µM*,2%[38.3 µM],21µM*
c1ccc2sc(C3CCN(Cc4nnnn4Cc4ccc5c(c4)OCO5)CC3)nc2c1,23µM*,4%,?,5%,16µM*
COc1ccc2c(c1)c(/C=C/c1cc[n+](C)cc1)cn2C,16µM*,0%,-8%,7%,?
Cc1oc(-c2ccccc2F)nc1CS(=O)(=O)CC(=O)N1CCN(c2ccc(Cl)cc2)CC1,16µM*,nt,nt,-1%,i
N#Cc1ccc(CSc2nnc(-c3ccccc3)n2Cc2ccco2)cc1,i,-1%,?,-5%[38.3 µM],3.7µM*
CN1CCN(C(=O)CCN2C(=O)S/C(=C/c3ccc(Cl)cc3)C2=O)CC1,i,-5%,?,1%,?
O=C(Nc1ccc(N2CCOCC2)c(S(=O)(=O)Nc2ccccc2Cl)c1)c1ccc(F)cc1,?,17%,?,0%,?
CCCCC[C@H](O)/C=C/[C@H]1CCC(=O)[C@@H]1CCCCCCC(=O)N1CCCCC1CO (some centres not stated),i,3%,?,-1%,i
NC(=O)CN(c1ccccc1)C1SC(=O)N(Cc2ccccc2)C1=O (configuration not stated),i,-5%,-4%,4%[38.3 µM],i
O=C(NCc1ccccc1)c1nc(-c2ccc(Cl)cc2)n2c1CCCCC2,i,nt,nt,6%,?
CCC(=O)N1CCc2cc(S(=O)(=O)NCCC(=O)Nc3ccc(C)cc3)ccc21,i,nt,nt,0%,i
COc1cccc(/C=N/NC(=O)c2ccc3nc[nH]c3c2)c1O,i,?,5%,0%,i
OCCCCNCc1ccc(OCc2ccccc2Cl)cc1,i,-5%,7%,-2%[38.3 µM],?
CNC(=O)C(C#N)(Cc1cc(C(C)=O)ccc1OC)Cc1cc(C(C)=O)ccc1OC,i,0%,14%,0%,i
CC(C)N1CCC(C)(C(=O)Nc2cccc(Oc3ccccc3)c2)C1 (configuration not stated),i,nt,nt,2%,i
CC(=O)Nc1cccc(-c2ccnc3c2CC(C)(C(=O)Nc2ccc(F)c(Cl)c2)O3)c1 (configuration not stated),?,nt,nt,3%,21µM*
COc1ccccc1CNS(=O)(=O)c1cc(CN2C(=O)c3cccnc3C2=O)ccc1OC,i,-21%,28%,0%,?
Cc1ccc(NS(=O)(=O)c2ccc(C(=O)NCc3ccc(S(N)(=O)=O)cc3)cc2)cc1,nt,22%,-2%,1%,nt
COc1cc2c(NC3CCN(C)CC3)nc(N3CCCN(C)CC3)nc2cc1OCCCCN(C)C,16µM*,nt,nt,0%,i
Oc1ccc(N=Nc2ccccc2-c2nn[nH]n2)c(O)c1,i,-21%,2%,0%,i
CCc1n[nH]c(=S)n1/N=C/c1ccc(-c2ccc(Br)cc2)o1,i,-1%,18µM*,5%,i
Cc1nn(-c2ccc(Cl)cc2)c(=O)c2ccccc12,i,-12%,-5%,0%,i
Cc1ccc(/C=N/Nc2nc3ccccc3[nH]2)s1,i,?,?,1%,15µM*
Cc1ccc(S(=O)(=O)c2cc3c(=O)n4ccccc4nc3n(CC3CCCO3)c2=N)cc1C (configuration not stated),i,16%,-17%,5%,4.6µM*
